According to PubChem BioAssay AID1508622 (National Center for Advancing Translational Sciences (NCATS), 2021):
A number with no mark means an inactive call. The source made the active and inactive calls. Calls come from the whole dose curve; as a rule, active = well fitted activation curve with a large enough effect; inconclusive = small, poorly fitted or top-dose-only effect; inactive = no such curve, though single readings can be large or run the other way.

experiment: Confirmatory qHTS for Identification of Small Molecule Activators of Huntingtin-Antisense Promoter Activity; conditions: HEK293 HTT-AS promoter firefly luciferase reporter, 24 h; series mostly up to 57.5 µM; activity change, positive = activation: at the top concentration
Summary of the method: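 Activity normalized between vehicle control (0%) and zero RLU (-100%) from firefly luminescence (Dual-Glo). Compounds, up to 57.5 uM final, incubated 24 h at 37C on HEK293 reporter cells plated 24 h earlier.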
Potency is the fitted concentration of half-maximal effect.

| SMILES | activity change, positive = activation [%] | Potency |
| --- | --- | --- |
| Cc1ccc(-c2c(C)n3c4c(=O)n(C)c(=O)n(C)c4nc3n2CCO)cc1 | -61.8 |  |
| COc1ccc(CCNC(=O)Cn2nc(C)c3c(C)n(-c4ccc(C)cc4)nc3c2=O)c(OC)c1 | -88.8 |  |
| Cc1oc(-c2ccc(C(=O)NCc3ccccc3Cl)cc2)nc1CN1CCc2ccccc21 | -78.9 |  |
| COc1ccccc1N1CCN(C(CNC(=O)C(=O)NCc2cccnc2)c2cccnc2)CC1 (centres undefined) | -16.9 |  |
| CCc1ccc(OCC2c3cc(OC)c(OC)cc3CCN2C(=O)COc2ccccc2)cc1 (centres undefined) | -22.3 |  |
| Cc1ccc(Cl)cc1N1CCN(C(=O)C2CCN(S(=O)(=O)c3ccc4c(c3)oc(=O)n4C)CC2)CC1 | -28 |  |
| Cc1cc(C)c(Cn2c3ccccc3c3cnn(CC(=O)N4CCCCC4)c(=O)c32)c(C)c1 | -20.4 |  |
| COc1cccc(C2=CC(c3cc(Br)ccc3F)n3nnnc3N2)c1 (centres undefined) | -35.3 |  |
| CCOc1ccc(CNC(=O)c2ccc(Sc3ccc(Cl)cc3)c(NC(C)=O)c2)cc1OC | -61.1 |  |
| COc1ccc(N2CCN(CCCNC(=O)c3c(C)nn(-c4ccc(F)cc4)c3-n3cccc3)CC2)cc1 | -48.9 |  |
| CN1CCCC(n2nc(Cc3ccc(Cl)cc3)c3ccccc3c2=O)CC1 (centres undefined) | -9.68 |  |
| Cc1cc(C)c(S(=O)(=O)NCCc2csc3nc(-c4ccc(Cl)cc4)nn23)c(C)c1 | -37.2 |  |
| O=C(NCc1ccc(Cl)cc1)C1CCN(S(=O)(=O)c2ccc3c(c2)CCCN3C(=O)C2CCC2)CC1 | -26.1 |  |
| O=C(Nc1nnc(S(=O)(=O)N2CCc3ccccc32)s1)c1cccc(Cl)c1 | -45.6 |  |
| CCC1=Nc2cc(C(=O)NC3CCCC3)ccc2Sc2ccc(Cl)cc21 | -32.8 |  |
| CCNc1nc2c(c(=O)n(C)c(=O)n2C)n1Cc1ccc(F)cc1 | -94.7 |  |
| Cc1cccc(N2CCN(C(=O)C3CCN(S(=O)(=O)c4c(C)noc4C)CC3)CC2)c1C | -52.4 |  |
| Cc1ccc(C)c(N2CCN(C(=O)Cn3cnc4nc5c(cc4c3=O)CCCC5)CC2)c1 | -40.7 |  |
| CCOC(=O)c1ccc(CN(Cc2ccc(C)cc2)S(=O)(=O)c2ccc(NC(C)=O)cc2)cc1 | -21.7 |  |
| CCCCN1CC(c2nc3ccccc3n2CCCCOc2ccccc2C)CC1=O (centres undefined) | -45.6 |  |
| O=C(CSc1nc(-c2ccc(F)cc2)[nH]c1-c1ccccc1)Nc1ccccc1 | -48.9 |  |
| Cc1ccc(C)c(NC(=O)Cn2c(=O)oc3cc(S(=O)(=O)NCc4ccccc4)ccc32)c1 | -38.1 |  |
| O=C(C=Cc1ccc(CN(CCO)CCc2c[nH]c3ccccc23)cc1)NO |  | 2130 nM (active) |
| O=S(=O)(c1ccc(-c2csc(=Nc3ccc(OC(F)(F)Cl)cc3)n2CCCO)cc1)N1CCCC1 | -71.2 |  |
